This note sets out measurements from publication PMC7862700, “An all-to-all approach to the identification of sequence-specific readers for epigenetic DNA modifications on cytosine”.

Holding throughout (assay): DAPPL (digital affinity profiling via proximity ligation, sequencing); 10 mM Tris-HCl pH 7.5, 50 mM NaCl, 1 mM DTT, 4% glycerol, room temperature, 30 min; GST-TFs on glutathione beads, 16-mer random dsDNA library, 0.1% formaldehyde crosslink after washing; high values mean tight binding
One experiment has as its target T1, FEV (Homo sapiens, UniProt Q99581 1-238).
T1 sequence: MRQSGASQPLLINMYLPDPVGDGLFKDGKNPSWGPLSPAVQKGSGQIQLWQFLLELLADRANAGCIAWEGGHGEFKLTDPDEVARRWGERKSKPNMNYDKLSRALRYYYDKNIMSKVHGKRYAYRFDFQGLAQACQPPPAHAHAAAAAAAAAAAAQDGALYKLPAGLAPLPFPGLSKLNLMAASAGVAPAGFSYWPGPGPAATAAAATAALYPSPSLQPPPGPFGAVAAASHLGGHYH
The settings on record: protein: recombinant; tags: N-terminal GST; dsDNA, one strand shown. The method, boiled down:
(§1)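 Human transcription factors were made in yeast as GST fusions, captured on glutathione beads and barcoded with DNA. With a tag-only sample included, the pool was incubated with 200 nmole of a random double-stranded 16-mer DNA library in Tris/NaCl/DTT/glycerol buffer at room temperature for 30 min, then crosslinked with 0.1% formaldehyde after washing, ligated by proximity, amplified and sequenced. For binding signal, each hexamer's read frequency for a factor is divided by its frequency for the tag-only sample.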

The next experiment addresses ETV5 (Homo sapiens, UniProt P41161 1-510). The conditions noted are these: protein: recombinant; tags: N-terminal GST; dsDNA, one strand shown. A digest of the protocol:
as §1

The target in the next experiment is HSF1 (Homo sapiens, UniProt Q00613 1-529). The conditions noted are these: protein: recombinant; tags: N-terminal GST; chain copies: 3; dsDNA, one strand shown. A digest of the protocol:
as §1

Another experiment addresses T2, SPIC (Homo sapiens, UniProt Q8N5J4 1-248).
T2 sequence: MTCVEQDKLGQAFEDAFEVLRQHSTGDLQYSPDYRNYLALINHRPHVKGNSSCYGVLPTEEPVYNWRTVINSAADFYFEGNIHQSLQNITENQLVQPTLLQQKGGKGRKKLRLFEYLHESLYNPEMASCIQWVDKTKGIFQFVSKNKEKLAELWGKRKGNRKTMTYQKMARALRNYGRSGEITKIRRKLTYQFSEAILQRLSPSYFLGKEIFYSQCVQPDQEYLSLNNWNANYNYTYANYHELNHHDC
The settings on record: protein: recombinant; tags: N-terminal GST; dsDNA, one strand shown. The method, boiled down: as §1

The next experiment addresses ELF4 (Homo sapiens, UniProt Q99607 1-663). The settings on record: protein: recombinant; tags: N-terminal GST; dsDNA, one strand shown. A digest of the protocol:
as §1

The target in a further experiment is T3, ELK4 (Homo sapiens, UniProt P28324-2 1-405).
T3 sequence: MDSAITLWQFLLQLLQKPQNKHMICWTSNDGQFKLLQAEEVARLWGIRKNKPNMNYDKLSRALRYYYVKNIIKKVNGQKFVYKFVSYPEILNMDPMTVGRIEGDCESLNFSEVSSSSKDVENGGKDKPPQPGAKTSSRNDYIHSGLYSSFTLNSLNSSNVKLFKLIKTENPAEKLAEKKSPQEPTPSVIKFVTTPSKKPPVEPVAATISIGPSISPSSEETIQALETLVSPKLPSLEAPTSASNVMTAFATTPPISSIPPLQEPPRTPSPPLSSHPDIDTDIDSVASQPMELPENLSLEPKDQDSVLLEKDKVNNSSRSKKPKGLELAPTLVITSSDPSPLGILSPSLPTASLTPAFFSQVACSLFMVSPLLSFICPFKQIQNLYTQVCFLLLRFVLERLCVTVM
The conditions noted are these: protein: recombinant; tags: N-terminal GST; dsDNA, one strand shown. The method, boiled down: as §1

The target in a further experiment is T4, ETV2 (Homo sapiens, UniProt O00321 1-342).
T4 sequence: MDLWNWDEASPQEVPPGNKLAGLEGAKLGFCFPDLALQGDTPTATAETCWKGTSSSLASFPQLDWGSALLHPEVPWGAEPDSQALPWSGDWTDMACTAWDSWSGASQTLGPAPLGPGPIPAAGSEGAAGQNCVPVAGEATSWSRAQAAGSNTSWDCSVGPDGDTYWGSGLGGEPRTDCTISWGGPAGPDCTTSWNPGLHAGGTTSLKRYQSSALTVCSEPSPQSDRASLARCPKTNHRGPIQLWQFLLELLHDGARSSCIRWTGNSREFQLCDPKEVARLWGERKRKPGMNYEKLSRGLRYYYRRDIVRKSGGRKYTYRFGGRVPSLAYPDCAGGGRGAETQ
The settings on record: protein: recombinant; tags: N-terminal GST; dsDNA, one strand shown. The method, boiled down:
as §1

The target of the next experiment is T5, ELF3 (Homo sapiens, UniProt P78545 1-371).
T5 sequence: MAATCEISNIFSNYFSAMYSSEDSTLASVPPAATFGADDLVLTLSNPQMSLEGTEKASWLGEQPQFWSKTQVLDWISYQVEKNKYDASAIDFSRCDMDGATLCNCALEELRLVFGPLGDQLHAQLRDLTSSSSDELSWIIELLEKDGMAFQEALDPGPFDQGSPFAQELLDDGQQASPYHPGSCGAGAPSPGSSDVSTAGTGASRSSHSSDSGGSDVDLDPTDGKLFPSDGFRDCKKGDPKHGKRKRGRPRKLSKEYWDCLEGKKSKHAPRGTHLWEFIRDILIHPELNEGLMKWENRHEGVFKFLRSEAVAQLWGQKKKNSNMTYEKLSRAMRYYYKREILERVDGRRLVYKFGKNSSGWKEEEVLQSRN
The conditions noted are these: protein: recombinant; tags: N-terminal GST; dsDNA, one strand shown. The method, boiled down: as §1

The target in another experiment is CRX (Homo sapiens, UniProt O43186 1-299). The settings on record: protein: recombinant; tags: N-terminal GST; dsDNA, one strand shown. The method, boiled down: as §1
A further experiment has as its target ETV1 (Homo sapiens, UniProt P50549 1-477). The conditions noted are these: protein: recombinant; tags: N-terminal GST; dsDNA, one strand shown. A digest of the protocol: as §1
Another experiment has as its target T6, ERF (Homo sapiens, UniProt P50548 1-548).
T6 sequence: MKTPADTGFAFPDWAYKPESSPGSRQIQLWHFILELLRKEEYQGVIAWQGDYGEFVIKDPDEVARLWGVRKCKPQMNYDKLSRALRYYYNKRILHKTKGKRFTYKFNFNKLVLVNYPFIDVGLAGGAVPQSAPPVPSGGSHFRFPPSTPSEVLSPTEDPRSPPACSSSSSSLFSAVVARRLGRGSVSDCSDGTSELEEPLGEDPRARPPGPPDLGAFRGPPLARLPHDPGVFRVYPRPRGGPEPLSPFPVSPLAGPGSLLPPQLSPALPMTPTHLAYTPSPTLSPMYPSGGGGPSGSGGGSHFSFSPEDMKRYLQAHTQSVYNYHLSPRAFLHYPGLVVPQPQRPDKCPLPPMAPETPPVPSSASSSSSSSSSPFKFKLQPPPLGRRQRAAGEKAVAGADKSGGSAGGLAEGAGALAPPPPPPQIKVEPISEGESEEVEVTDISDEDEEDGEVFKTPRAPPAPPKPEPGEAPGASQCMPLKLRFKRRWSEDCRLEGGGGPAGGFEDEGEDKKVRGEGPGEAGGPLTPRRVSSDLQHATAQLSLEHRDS
The settings on record: protein: recombinant; tags: N-terminal GST; dsDNA, one strand shown. A digest of the protocol: as §1

Another experiment concerns the target T7, ETV3L (Homo sapiens, UniProt Q6ZN32 1-361).
T7 sequence: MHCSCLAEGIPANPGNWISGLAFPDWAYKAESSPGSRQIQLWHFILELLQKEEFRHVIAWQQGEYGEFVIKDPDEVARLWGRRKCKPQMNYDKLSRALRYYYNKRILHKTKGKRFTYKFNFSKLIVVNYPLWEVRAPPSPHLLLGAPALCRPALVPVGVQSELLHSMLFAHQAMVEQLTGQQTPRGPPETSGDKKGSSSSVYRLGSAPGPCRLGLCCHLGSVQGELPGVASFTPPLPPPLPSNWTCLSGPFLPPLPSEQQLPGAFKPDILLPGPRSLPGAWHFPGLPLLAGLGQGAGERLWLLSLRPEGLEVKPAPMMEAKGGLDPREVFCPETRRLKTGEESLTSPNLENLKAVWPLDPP
The settings on record: protein: recombinant; tags: N-terminal GST; dsDNA, one strand shown. The method, boiled down: as §1

In the next experiment the target is T8, ETS2 (Homo sapiens, UniProt P15036 1-469).
T8 sequence: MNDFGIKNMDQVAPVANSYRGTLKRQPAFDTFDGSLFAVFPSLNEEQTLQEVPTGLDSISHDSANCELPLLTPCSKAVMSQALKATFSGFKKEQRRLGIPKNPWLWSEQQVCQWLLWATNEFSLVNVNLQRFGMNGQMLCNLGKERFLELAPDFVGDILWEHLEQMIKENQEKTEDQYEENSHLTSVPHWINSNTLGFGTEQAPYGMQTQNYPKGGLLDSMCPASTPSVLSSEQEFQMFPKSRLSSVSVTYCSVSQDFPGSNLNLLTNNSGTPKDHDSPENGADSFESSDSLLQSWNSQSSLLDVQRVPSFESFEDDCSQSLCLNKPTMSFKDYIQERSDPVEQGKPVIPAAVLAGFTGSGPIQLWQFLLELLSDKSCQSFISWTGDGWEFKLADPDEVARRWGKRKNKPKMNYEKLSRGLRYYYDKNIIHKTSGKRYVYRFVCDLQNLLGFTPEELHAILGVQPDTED
The settings on record: protein: recombinant; tags: N-terminal GST; dsDNA, one strand shown. A digest of the protocol:
as §1

The target of a further experiment is T9, SPDEF (Homo sapiens, UniProt O95238 1-335).
T9 sequence: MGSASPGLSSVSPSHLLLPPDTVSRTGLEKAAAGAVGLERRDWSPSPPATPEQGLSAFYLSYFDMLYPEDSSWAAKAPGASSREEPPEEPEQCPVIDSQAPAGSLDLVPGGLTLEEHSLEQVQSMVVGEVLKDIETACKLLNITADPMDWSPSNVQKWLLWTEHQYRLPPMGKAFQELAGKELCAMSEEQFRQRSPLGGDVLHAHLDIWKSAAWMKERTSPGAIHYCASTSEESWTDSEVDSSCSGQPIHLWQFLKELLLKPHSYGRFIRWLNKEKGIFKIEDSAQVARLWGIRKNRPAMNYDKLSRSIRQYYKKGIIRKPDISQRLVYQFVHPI
The conditions noted are these: protein: recombinant; tags: N-terminal GST; dsDNA, one strand shown. The method, boiled down:
as §1

Another experiment has as its target T10, ETV7 (Homo sapiens, UniProt Q9Y603 1-341).
T10 sequence: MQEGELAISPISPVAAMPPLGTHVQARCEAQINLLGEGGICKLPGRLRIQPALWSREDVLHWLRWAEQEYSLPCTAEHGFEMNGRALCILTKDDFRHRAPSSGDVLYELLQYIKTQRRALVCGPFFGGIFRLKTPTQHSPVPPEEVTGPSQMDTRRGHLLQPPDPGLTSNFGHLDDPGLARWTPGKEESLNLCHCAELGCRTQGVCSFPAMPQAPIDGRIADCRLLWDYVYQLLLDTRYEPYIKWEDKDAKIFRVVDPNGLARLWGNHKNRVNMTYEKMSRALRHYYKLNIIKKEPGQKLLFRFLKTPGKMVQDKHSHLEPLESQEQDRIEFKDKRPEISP
The settings on record: protein: recombinant; tags: N-terminal GST; dsDNA, one strand shown. A digest of the protocol: as §1

A further experiment concerns the target T11, ELF5 (Homo sapiens, UniProt Q9UKW6-2 1-255).
T11 sequence: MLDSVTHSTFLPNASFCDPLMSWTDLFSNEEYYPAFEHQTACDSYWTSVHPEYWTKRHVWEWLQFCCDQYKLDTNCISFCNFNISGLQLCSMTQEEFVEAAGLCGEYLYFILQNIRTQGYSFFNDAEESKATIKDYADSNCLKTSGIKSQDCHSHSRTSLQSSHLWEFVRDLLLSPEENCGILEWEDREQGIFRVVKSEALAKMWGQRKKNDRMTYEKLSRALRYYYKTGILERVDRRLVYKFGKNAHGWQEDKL
The settings on record: protein: recombinant; tags: N-terminal GST; dsDNA, one strand shown. The method, boiled down:
as §1

The target in a further experiment is T12, ETV3 (Homo sapiens, UniProt P41162-2 1-143).
T12 sequence: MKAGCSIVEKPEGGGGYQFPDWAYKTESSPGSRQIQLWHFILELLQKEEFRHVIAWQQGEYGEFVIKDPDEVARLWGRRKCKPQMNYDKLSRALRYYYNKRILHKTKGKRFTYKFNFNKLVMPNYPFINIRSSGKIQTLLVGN
The settings on record: protein: recombinant; tags: N-terminal GST; dsDNA, one strand shown. A digest of the protocol:
as §1

The next experiment addresses ETV6 (Homo sapiens, UniProt P41212 1-452). The settings on record: protein: recombinant; tags: N-terminal GST; dsDNA, one strand shown. The method, boiled down: as §1

HSF1, sequence (Q00613 whole entry): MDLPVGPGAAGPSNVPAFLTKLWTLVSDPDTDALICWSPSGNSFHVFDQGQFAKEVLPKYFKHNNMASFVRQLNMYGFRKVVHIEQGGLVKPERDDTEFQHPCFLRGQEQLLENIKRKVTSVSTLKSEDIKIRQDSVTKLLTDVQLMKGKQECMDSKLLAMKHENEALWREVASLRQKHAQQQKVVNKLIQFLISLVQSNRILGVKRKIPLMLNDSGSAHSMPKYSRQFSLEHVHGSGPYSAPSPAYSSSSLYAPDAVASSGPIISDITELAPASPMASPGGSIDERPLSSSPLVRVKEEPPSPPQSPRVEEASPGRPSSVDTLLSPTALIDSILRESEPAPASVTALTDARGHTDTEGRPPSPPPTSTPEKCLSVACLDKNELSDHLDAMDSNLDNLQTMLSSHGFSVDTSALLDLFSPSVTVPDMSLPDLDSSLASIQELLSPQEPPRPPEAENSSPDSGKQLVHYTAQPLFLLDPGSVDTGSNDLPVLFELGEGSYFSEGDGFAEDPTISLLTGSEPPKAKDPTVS
ETV6, sequence (P41212 whole entry): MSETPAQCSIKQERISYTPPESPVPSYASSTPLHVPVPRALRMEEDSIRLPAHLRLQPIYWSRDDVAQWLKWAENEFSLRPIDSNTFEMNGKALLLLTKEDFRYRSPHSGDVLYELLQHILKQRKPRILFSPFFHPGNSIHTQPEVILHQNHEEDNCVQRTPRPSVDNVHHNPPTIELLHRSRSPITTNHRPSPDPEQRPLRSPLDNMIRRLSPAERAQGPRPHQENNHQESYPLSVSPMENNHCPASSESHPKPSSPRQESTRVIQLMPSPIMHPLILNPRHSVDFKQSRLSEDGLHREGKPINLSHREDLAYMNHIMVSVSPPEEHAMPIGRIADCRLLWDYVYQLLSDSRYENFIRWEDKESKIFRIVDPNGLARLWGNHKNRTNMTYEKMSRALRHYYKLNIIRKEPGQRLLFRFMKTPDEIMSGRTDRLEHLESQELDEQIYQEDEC
ETV5, sequence (P41161 whole entry): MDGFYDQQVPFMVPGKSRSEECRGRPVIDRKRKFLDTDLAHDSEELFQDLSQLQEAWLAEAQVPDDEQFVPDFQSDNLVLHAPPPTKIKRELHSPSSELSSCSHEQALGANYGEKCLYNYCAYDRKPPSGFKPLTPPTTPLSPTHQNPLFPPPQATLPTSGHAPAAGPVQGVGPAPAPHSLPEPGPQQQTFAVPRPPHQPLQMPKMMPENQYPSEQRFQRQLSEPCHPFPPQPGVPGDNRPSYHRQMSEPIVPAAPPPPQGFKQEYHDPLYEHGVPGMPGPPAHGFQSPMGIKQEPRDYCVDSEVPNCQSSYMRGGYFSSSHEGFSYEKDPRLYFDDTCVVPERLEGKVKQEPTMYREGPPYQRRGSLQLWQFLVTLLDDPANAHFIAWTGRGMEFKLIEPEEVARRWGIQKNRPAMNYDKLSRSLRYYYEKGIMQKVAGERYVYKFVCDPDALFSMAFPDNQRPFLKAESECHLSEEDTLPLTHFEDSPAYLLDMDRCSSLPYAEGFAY
ETV1, sequence (P50549 whole entry): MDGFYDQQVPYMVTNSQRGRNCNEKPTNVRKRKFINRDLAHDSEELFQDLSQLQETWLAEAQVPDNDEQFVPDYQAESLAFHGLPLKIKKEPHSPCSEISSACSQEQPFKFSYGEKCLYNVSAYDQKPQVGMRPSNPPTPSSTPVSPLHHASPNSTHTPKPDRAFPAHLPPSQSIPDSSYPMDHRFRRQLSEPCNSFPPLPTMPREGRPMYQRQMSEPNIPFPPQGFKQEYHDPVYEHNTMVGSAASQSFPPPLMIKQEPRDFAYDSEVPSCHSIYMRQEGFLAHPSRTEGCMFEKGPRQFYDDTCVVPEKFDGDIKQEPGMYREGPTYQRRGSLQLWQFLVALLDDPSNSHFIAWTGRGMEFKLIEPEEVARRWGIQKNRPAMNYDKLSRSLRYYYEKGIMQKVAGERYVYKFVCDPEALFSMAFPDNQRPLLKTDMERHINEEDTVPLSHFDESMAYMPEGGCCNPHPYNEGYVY
ELF4, sequence (Q99607 whole entry): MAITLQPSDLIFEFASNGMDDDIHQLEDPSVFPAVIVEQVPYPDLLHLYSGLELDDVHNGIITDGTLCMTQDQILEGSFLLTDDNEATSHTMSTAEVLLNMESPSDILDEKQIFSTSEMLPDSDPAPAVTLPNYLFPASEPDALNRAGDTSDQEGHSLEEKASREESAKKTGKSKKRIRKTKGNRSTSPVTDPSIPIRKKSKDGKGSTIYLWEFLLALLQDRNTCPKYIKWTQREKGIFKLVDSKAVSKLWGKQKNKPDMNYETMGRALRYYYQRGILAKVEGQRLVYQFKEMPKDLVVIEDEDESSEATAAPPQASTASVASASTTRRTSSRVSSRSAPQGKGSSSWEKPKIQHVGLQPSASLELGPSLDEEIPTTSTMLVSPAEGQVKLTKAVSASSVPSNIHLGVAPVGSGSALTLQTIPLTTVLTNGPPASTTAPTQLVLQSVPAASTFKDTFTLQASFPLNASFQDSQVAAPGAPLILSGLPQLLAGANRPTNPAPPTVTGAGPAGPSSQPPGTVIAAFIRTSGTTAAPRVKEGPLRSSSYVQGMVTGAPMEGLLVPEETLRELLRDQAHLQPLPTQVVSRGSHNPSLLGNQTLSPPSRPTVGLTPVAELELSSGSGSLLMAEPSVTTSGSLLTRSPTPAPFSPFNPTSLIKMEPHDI
CRX, sequence (O43186 whole entry): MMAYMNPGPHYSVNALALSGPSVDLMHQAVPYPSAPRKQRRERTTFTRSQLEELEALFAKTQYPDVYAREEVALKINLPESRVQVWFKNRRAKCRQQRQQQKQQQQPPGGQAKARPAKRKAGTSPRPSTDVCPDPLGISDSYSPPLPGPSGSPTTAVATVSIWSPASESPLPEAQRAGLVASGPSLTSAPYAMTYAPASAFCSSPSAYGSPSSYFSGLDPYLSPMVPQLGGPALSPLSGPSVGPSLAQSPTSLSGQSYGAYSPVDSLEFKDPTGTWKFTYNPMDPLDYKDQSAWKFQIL

On to TTCTAG, for which the binding signal with FEV is 1.15 fold enrichment (6-mer frequency, TF over GST control); in the experiment with ETV5, 1.11 fold enrichment (6-mer frequency, TF over GST control); with HSF1, 7.56 fold enrichment (6-mer frequency, TF over GST control); with SPIC it was 1.29 fold enrichment (6-mer frequency, TF over GST control); with ELF4, 1.22 fold enrichment (6-mer frequency, TF over GST control); in the experiment with ELK4, 1.22 fold enrichment (6-mer frequency, TF over GST control). The binding signal with ETV2 is 1.18 fold enrichment (6-mer frequency, TF over GST control); with ELF3, 1.42 fold enrichment (6-mer frequency, TF over GST control); in the experiment with CRX it was 2.67 fold enrichment (6-mer frequency, TF over GST control); in the experiment with ETV1, 1.2 fold enrichment (6-mer frequency, TF over GST control); with ERF, 1.33 fold enrichment (6-mer frequency, TF over GST control); in the experiment with ETV3L it was 1.3 fold enrichment (6-mer frequency, TF over GST control). In addition, the binding signal is 1.34 fold enrichment (6-mer frequency, TF over GST control) in the experiment with ETS2; 1.17 fold enrichment (6-mer frequency, TF over GST control) with SPDEF; 1.45 fold enrichment (6-mer frequency, TF over GST control) in the experiment with ETV7; 1.2 fold enrichment (6-mer frequency, TF over GST control) with ELF5; 1.19 fold enrichment (6-mer frequency, TF over GST control) with ETV3; 1.16 fold enrichment (6-mer frequency, TF over GST control) with ETV6.
